Test results published in PubChem BioAssay.

biological target: Focal adhesion kinase 1 (Homo sapiens) (UniProt Q05397); assay: small-molecule microarray binders of FAK, primary screen, biochemical, 635/667 nm fluorescence, BSA, DTT (AID 1130); conditions: PTK2 binding, 635 nm fluorescence, higher = more signal;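 further: composite of spot emission at 667 nm and signal to noise over triplicate slides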
Sequence (Q05397 whole entry, looked up): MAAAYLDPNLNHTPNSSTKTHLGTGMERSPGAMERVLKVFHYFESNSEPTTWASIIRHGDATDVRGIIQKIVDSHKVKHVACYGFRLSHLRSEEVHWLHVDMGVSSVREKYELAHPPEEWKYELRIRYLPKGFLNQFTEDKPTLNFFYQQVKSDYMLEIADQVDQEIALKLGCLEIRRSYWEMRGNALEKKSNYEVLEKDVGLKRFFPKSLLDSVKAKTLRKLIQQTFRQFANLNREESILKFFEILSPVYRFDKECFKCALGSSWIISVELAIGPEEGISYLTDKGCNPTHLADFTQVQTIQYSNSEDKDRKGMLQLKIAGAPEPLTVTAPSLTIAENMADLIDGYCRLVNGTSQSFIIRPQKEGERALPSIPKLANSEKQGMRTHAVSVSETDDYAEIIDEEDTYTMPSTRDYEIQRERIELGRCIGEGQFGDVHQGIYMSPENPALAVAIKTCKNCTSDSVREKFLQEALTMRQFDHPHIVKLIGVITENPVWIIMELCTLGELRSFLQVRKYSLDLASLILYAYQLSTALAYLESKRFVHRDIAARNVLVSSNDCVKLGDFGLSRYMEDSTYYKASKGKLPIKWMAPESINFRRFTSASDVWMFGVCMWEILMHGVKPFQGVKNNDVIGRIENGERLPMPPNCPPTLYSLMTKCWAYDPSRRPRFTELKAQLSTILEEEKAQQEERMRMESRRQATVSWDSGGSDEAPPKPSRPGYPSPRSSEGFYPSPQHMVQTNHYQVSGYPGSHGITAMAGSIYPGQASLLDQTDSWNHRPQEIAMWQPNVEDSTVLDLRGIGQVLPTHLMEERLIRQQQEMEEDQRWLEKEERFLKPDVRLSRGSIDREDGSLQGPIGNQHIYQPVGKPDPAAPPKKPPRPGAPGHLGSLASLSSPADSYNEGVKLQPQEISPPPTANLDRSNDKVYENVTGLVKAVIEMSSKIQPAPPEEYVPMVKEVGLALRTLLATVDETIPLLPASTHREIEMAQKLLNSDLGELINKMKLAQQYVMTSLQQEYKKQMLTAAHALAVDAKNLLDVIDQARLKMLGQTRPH

Structure (SMILES) | composite z-score
CCC#CCN(Cc1ccccc1Br)[C@H](/C=C/C1CC1)[C@@H](O)Cc1ccccc1 | -0.579
CCCCN1CC=CC23O[C@@H]4/C=C\CCCOC(=O)C4[C@H]2C(=O)N(CCO)[C@@H]3C1=O (some centres not stated) | 0.101
C=CCNC(=O)[C@@H]1[C@H]2C(=O)O[C@H](c3ccccc3)[C@H](c3ccccc3)N2[C@H](c2ccccc2OCCO)[C@@]12C(=O)N(C(=O)OCCOC)c1ccc(C#CC3(O)CCCCCC3)cc12 | 0.894
O=C(C1N=C(c2ccc(OCCCO)cc2)N(c2ccccc2)O1)N1CCCCC1 (configuration not stated) | 0.634
CN(C)CCCCCCNC(=O)[C@@H]1C[C@@H]2C(=O)N3CCC[C@H]3C(=O)N2[C@@H]1c1cccc(OCCO)c1 | 0.338
COC(=O)[C@@]1(Cc2ccccc2)[C@H]2c3cc(C(=O)N(C)C)n(Cc4ccc(C)o4)c3C[C@H]2CN1C(=O)c1ccccc1 | 1.73
O[C@@H](Cc1ccccc1)[C@@H](/C=C/C1CC1)N(CC#Cc1ccccc1)Cc1ccccc1Br | 0.284
COCC(=C=CC[C@H](O)c1ccc(OCCO)cc1)CCO | -0.225
NCCCCCNC(=O)[C@H]1C[C@H]2C(=O)N3CCC[C@H]3C(=O)N2[C@H]1c1cccc(OCCO)c1 | 0.0204
CCCC[C@@H]1C[C@H]1[C@@H](NC(=O)c1cccs1)c1ccccc1C(F)(F)F | -0.157
CCOC(=O)C[C@H]1[C@H](OC(=O)Cc2ccc3c(c2)OCO3)[C@@H](NC(=O)C2CCCCC2)c2cc(OCCCO)ccc2N1C(=O)c1ccccc1 | 0.408
COc1cc(C(O)C2C=CC3C(=O)N(C)C(=O)C3N2Nc2ccccc2)cc(OC)c1OC (configuration not stated) | 1.05
